The source of these data is PubChem BioAssay (NCATS).

A number with no mark means an inactive call. Inconclusive results are not listed. The source made the active and inactive calls. The call rests on the fitted dose curve; in most records, active means well fitted curve in the direction sought with a large enough effect; inconclusive means small, poorly fitted or top-dose-only effect, or another doubt; inactive means no such curve, though single readings can be large; an effect the other way counts as inactive or inconclusive.

Test system in one test: not listed separately
Description: Cell Viability - LYMP2-020 (AID 986).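 Further: cells exposed to compound for 24 h at 37 °C; plate controls were DMSO only for no effect and tetraoctylammonium bromide at 92 µM for full effect; nearly all actives have a fitted effect of over 55% in size.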 The conditions noted are these: series mostly up to 92.2 µM; activity change, negative = viability loss: at the top concentration. The procedure, abridged:
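Acute cytotoxicity in a human lymphoblastoid line is scored as a concentration-dependent fall in cellular ATP after 24 hr at 37 C in complete medium. The positive control is tetraoctylammonium bromide, and potency is given as Hill-fit AC50.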
In the case of `Cc1ccc(-c2cc(C(F)(F)F)nn2-c2ccc(S(N)(=O)=O)cc2)cc1`, the “activity change, negative = viability loss” value was -10.8%.
On to `CC(C)C(=O)Nc1ccc([N+](=O)[O-])c(C(F)(F)F)c1`, for which the “activity change, negative = viability loss” value was -13.3%.
Turning to `Cn1c(=O)c2[nH]cnc2n(C)c1=O`, the “activity change, negative = viability loss” value is -14%.
With `Cc1cn([C@H]2C=C[C@@H](CO)O2)c(=O)[nH]c1=O`, the call was inactive.
Consider `Clc1ccc(C(c2ccccc2Cl)C(Cl)Cl)cc1` (stereo not drawn), for which the “activity change, negative = viability loss” value was -1.25%.
Regarding `COc1ccc2[nH]cc(CCNC(C)=O)c2c1`, the “activity change, negative = viability loss” value was -0.821%.
With `Cn1c(=O)c2c(ncn2C)n(C)c1=O`, the “activity change, negative = viability loss” value is 2.62%.
For the compound `O=c1c(-c2ccc(O)cc2)coc2cc(O)cc(O)c12`, the “activity change, negative = viability loss” value was -16.6%.
Turning to `Cc1cn([C@H]2C[C@H](N=[N+]=[N-])[C@@H](CO)O2)c(=O)[nH]c1=O`, the “activity change, negative = viability loss” value was -2.78%.

Test system in the next test: not listed separately
Description: Cell Viability - LYMP2-022 (AID 987).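 Further: cells exposed to compound for 24 hr; 0% = DMSO alone and full effect = tetraoctylammonium bromide at 92 µM; nearly all actives have a fitted effect of over 55% in size.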 The conditions noted are these: LYMP2-022 lymphoblastoid cell viability; series mostly up to 92.2 µM; viability change, negative = cytotoxic: at the top concentration. An outline of the steps:
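Acute toxicity in a human lymphoblastoid line is scored as decreased intracellular ATP after 24 hr compound treatment at 37 C. ATP is measured by CellTiter-Glo luminescence; curves are fitted with the Hill equation to give AC50.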
On to `Cc1ccc(-c2cc(C(F)(F)F)nn2-c2ccc(S(N)(=O)=O)cc2)cc1`, for which the “viability change, negative = cytotoxic” value is -15.3%.
`CC(C)C(=O)Nc1ccc([N+](=O)[O-])c(C(F)(F)F)c1`: the “viability change, negative = cytotoxic” value was -15.4%.
With `Cn1c(=O)c2[nH]cnc2n(C)c1=O`, the “viability change, negative = cytotoxic” value is -18.2%.
On to `Cc1cn([C@H]2C=C[C@@H](CO)O2)c(=O)[nH]c1=O`, for which the compound was called inactive.
In the case of `Clc1ccc(C(c2ccccc2Cl)C(Cl)Cl)cc1` (stereo not drawn), the “viability change, negative = cytotoxic” value was -1.89%.
`COc1ccc2[nH]cc(CCNC(C)=O)c2c1`: the “viability change, negative = cytotoxic” value was -3.45%.
As for `Cn1c(=O)c2c(ncn2C)n(C)c1=O`, the “viability change, negative = cytotoxic” value is -8.88%.
Consider `O=c1c(-c2ccc(O)cc2)coc2cc(O)cc(O)c12`, for which the “viability change, negative = cytotoxic” value is -21.4%.
In the case of `Cc1cn([C@H]2C[C@H](N=[N+]=[N-])[C@@H](CO)O2)c(=O)[nH]c1=O`, the “viability change, negative = cytotoxic” value was -10.4%.

Test system in another test: not listed separately
Description: Cell Viability - LYMP2-024 (AID 988).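 Further: cells exposed to compound for 24 hr at 37 °C; plate controls were DMSO only for no effect and 92 µM tetraoctylammonium bromide for full effect; nearly all actives have a fitted effect of over 60% in size.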 As to conditions: LYMP2-024 lymphoblastoid cell viability; series mostly up to 92.2 µM; activity change, negative = cytotoxicity: at the top concentration. An outline of the steps: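 Acute toxicity is measured as concentration-dependent loss of intracellular ATP in a human lymphoblastoid line treated 24 hours at 37 C. Luciferase luminescence quantifies ATP; AC50 values come from standard Hill-equation modelling.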
Consider `Cc1ccc(-c2cc(C(F)(F)F)nn2-c2ccc(S(N)(=O)=O)cc2)cc1`, for which the “activity change, negative = cytotoxicity” value was -14%.
On the same count and under the same terms, the result for `CC(C)C(=O)Nc1ccc([N+](=O)[O-])c(C(F)(F)F)c1` reads -16.3%; that for `Cn1c(=O)c2[nH]cnc2n(C)c1=O`, -3.69%.
Turning to `Cc1cn([C@H]2C=C[C@@H](CO)O2)c(=O)[nH]c1=O`, the compound was called inactive.
Turning to `Clc1ccc(C(c2ccccc2Cl)C(Cl)Cl)cc1` (stereo not drawn), the “activity change, negative = cytotoxicity” value is -12.5%.
Take `COc1ccc2[nH]cc(CCNC(C)=O)c2c1`: the “activity change, negative = cytotoxicity” value was 1.96%.
In the case of `Cn1c(=O)c2c(ncn2C)n(C)c1=O`, the “activity change, negative = cytotoxicity” value is 0.207%.
On the same count and under the same terms, the figure for `O=c1c(-c2ccc(O)cc2)coc2cc(O)cc(O)c12` is -25.2%.
On to `Cc1cn([C@H]2C[C@H](N=[N+]=[N-])[C@@H](CO)O2)c(=O)[nH]c1=O`, for which the “activity change, negative = cytotoxicity” value is -7.43%.

Test system in the next test: not listed separately
Description: Cell Viability - LYMP2-026 (AID 989).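 Further: cells exposed to compound for 24 h at 37 °C; on the % scale 0 is the no-effect control and ±100 the full control effect; nearly all actives have a fitted effect of over 50% in size.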 As to conditions: LYMP2-026 lymphoblastoid cell viability, qHTS; series mostly up to 92.2 µM; activity change, negative = cytotoxic: at the top concentration. The procedure, abridged:
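Concentration-dependent loss of intracellular ATP in human lymphoblastoid cells after 24 hr at 37 C, quantified by luciferase luminescence. AC50 derived from standard Hill equation.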
In the case of `Cc1ccc(-c2cc(C(F)(F)F)nn2-c2ccc(S(N)(=O)=O)cc2)cc1`, the “activity change, negative = cytotoxic” value was -6.95%.
Consider `CC(C)C(=O)Nc1ccc([N+](=O)[O-])c(C(F)(F)F)c1`, for which the “activity change, negative = cytotoxic” value is -16.6%.
Consider `Cn1c(=O)c2[nH]cnc2n(C)c1=O`, for which the “activity change, negative = cytotoxic” value is -8.48%.
Turning to `Cc1cn([C@H]2C=C[C@@H](CO)O2)c(=O)[nH]c1=O`, the compound was called inactive.
In the case of `Clc1ccc(C(c2ccccc2Cl)C(Cl)Cl)cc1` (stereo not drawn), the “activity change, negative = cytotoxic” value was -5.41%.
With `COc1ccc2[nH]cc(CCNC(C)=O)c2c1`, the “activity change, negative = cytotoxic” value is 4.33%.
As for `Cn1c(=O)c2c(ncn2C)n(C)c1=O`, the “activity change, negative = cytotoxic” value is -2.86%.
Take `O=c1c(-c2ccc(O)cc2)coc2cc(O)cc(O)c12`: the “activity change, negative = cytotoxic” value was -9.73%.
On the same count and under the same terms, the result for `Cc1cn([C@H]2C[C@H](N=[N+]=[N-])[C@@H](CO)O2)c(=O)[nH]c1=O` reads 4.31%.

For a further test, the target named is Alpha-galactosidase A (Homo sapiens) (UniProt P06280). Description: Counterscreen for Glucocerebrosidase Inhibitors: qHTS Assay for Human alpha-Galactosidase at pH 4.5 (AID 992). Further: 0% is about no effect. As to conditions: purified enzyme, fluorogenic substrate; series mostly up to 76.9 µM; activity change, negative = inhibition: at the top concentration. The procedure, abridged: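 Concentration-response curves (0.7 nM to 77 uM final) were modeled with the Hill equation to give AC50. Reactions: 2 nM enzyme, 80 uM fluorogenic alpha-galactoside, pH 4.5 citric acid buffer, 20 min, room temperature.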
Sequence of Alpha-galactosidase A (Homo sapiens) (P06280 whole entry, looked up): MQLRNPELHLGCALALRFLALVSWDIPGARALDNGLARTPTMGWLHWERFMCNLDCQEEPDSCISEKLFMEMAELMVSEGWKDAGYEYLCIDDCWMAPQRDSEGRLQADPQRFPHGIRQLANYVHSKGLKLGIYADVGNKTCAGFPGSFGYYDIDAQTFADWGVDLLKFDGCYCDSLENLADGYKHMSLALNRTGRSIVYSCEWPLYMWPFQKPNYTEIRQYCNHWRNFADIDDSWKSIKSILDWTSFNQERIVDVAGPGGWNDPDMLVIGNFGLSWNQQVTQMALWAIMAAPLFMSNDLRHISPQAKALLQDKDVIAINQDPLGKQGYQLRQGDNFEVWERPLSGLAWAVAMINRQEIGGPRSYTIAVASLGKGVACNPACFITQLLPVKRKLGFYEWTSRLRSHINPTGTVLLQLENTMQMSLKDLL
On to `O=C(C1CCCCC1)N1CC(=O)N2CCc3ccccc3C2C1` (stereo not drawn), for which the “activity change, negative = inhibition” value was -1.97%.
For the compound `C[C@](N)(Cc1ccc(O)c(O)c1)C(=O)O`, the “activity change, negative = inhibition” value was -2.26%.
Turning to `CC(C)C(=O)Nc1ccc([N+](=O)[O-])c(C(F)(F)F)c1`, the “activity change, negative = inhibition” value is -0.947%.
For `Cn1c(=O)c2[nH]cnc2n(C)c1=O`, the “activity change, negative = inhibition” value is -2.62%.
As to `Cc1cc(C(C)(C)C)cc(C)c1CC1=NCCN1`, the “activity change, negative = inhibition” value is 0.0957%.
Consider `CC(C)Cc1ccc(C(C)C(=O)O)cc1` (stereo not drawn), for which the “activity change, negative = inhibition” value was -0.157%.
The same measure, in the same setting: the result for `COc1cc2c(c(OC)c1OC)-c1ccc(OC)c(=O)cc1[C@@H](NC(C)=O)CC2` reads 1.72%; that for `CC[N+](CC)(CC)CCOc1cccc(OCC[N+](CC)(CC)CC)c1OCC[N+](CC)(CC)CC`, 1.65%; that for `CN(C)C(=O)C(CCN1CCC(O)(c2ccc(Cl)cc2)CC1)(c1ccccc1)c1ccccc1`, -7.28%.
On the same count and under the same terms, the figure for `CCOC(=O)c1ncn2c1CN(C)C(=O)c1cc(F)ccc1-2` is -1.75%; for `CN1C(C(=O)Nc2ccccn2)=C(O)c2ccccc2S1(=O)=O` it is -5.54%; for `Cc1cn([C@H]2C=C[C@@H](CO)O2)c(=O)[nH]c1=O` it is 0.734%.
Consider `Cc1ccc(C(=O)Nc2ccc(S(=O)(=O)O)c3cc(S(=O)(=O)O)cc(S(=O)(=O)O)c23)cc1NC(=O)c1cccc(NC(=O)Nc2cccc(C(=O)Nc3cc(C(=O)Nc4ccc(S(=O)(=O)O)c5cc(S(=O)(=O)O)cc(S(=O)(=O)O)c45)ccc3C)c2)c1`, for which the “activity change, negative = inhibition” value is 0.9%.
Regarding `Clc1ccc(C(c2ccccc2Cl)C(Cl)Cl)cc1` (stereo not drawn), the “activity change, negative = inhibition” value was -4.94%.
Turning to `O=C(Nc1ccc([N+](=O)[O-])cc1Cl)c1cc(Cl)ccc1O`, the “activity change, negative = inhibition” value was -0.453%.
`O=c1c(O)c(-c2ccc(O)c(O)c2)oc2cc(O)cc(O)c12`: the “activity change, negative = inhibition” value was 2.61%.
Take `COc1ccc2[nH]cc(CCNC(C)=O)c2c1`: the “activity change, negative = inhibition” value was 1.4%.
As for `Cn1ccc2cc3c(cc21)CCN3C(=O)Nc1cccnc1`, the “activity change, negative = inhibition” value was -1.1%.
On the same count and under the same terms, the result for `Cn1c(=O)c2c(ncn2C)n(C)c1=O` reads -0.755%; that for `Cc1ccccc1N1C(=O)c2cc(S(N)(=O)=O)c(Cl)cc2NC1C` (stereo not drawn), 3.47%; that for `O=c1c(-c2ccc(O)cc2)coc2cc(O)cc(O)c12`, -1.35%.
In the case of `CCc1cccc2c3c([nH]c12)C(CC)(CC(=O)O)OCC3` (stereo not drawn), the “activity change, negative = inhibition” value was 5.53%.
